In this assay the target is ParRC(pCW3) (Clostridium perfringens plasmid pCW3, UniProt Q1PLJ8 1-87). The assay can be described thus: SPR; high values mean tight binding. The settings on record: protein: recombinant; tags: C-terminal His6; chain copies: 4; label: 3' 20-nt overhang of comp strand annealed to immobilized 5'-biotin ReDCaT linker; dsDNA, one strand shown. (In general: In SPR one partner is held on a chip, and binding of the other changes the refractive index at the surface.)

As to ATTTTACGGAAAATGCTTGATTTAGATTGA, the binding signal is 9.2 RU.

On to ATCACAATTTTACGTAATGACAGTTTGTTG, for which the binding signal was found to be 54.7 RU.

As to AATTTTACATAATAGAAAGGATTGATAAAA, the binding signal amounted to 3.1 RU.

With AAACATCACAATTTTACGGAAAATGCTTGA, the binding signal was 282 RU.

Regarding CATAAACATCACAATTTTACGTAATTTAGA, the binding signal turned out to be 348 RU.

ACAATTTTACATAATAGAAAGGATTGATAA: the binding signal was determined as 4.3 RU.

With AAAAAACATCACAATTTTACATAATAGAAA, the binding signal came out at 311 RU.

Consider AATATAAAAACATAAACATCACAATTTTAC, for which the binding signal was 155 RU.

For ACAATTTTACGTAATTTAGATTTTGCAAGT, the binding signal is 48.4 RU.

As for TTTTGCAAGTAAAAAACATCACAATTTTAC, the binding signal was 217 RU.

Take AAAATGAAAAAAACATCACAATTTTACGGA: the binding signal is 250 RU.

For GTAATTTAGATTTTGCAAGTAAAAAACATC, the binding signal worked out at 42.6 RU.

With AATTAAAAACATCACAATTTTACGTAATGA, the binding signal amounted to 256 RU.

The values are drawn from PMC9426499.
